# Data reported in PubChem BioAssay.
# Calls of active or inactive are those of the source. Cut-off read from the data, not from the text of the source: active = fold change permeability below about 0.7 or above about 1.3; inactive = in between.
# Experiment: compounds altering in vitro BBB leakiness – cell-based, FITC-avidin fluorescence, HTS, primary screen (AID 1963498); note: test concentration not given here
# Conditions: brain endothelial barrier, actives lie on both sides
row,Compound,fold change permeability
1,O=C1Nc2nc(-c3c(O)cccc3OCC3CC3)cc([C@@H]3CCCNC3)c2CO1,1.6 (active)
2,COc1cc2nc(N3CCCC3)nc(NCCCCCN3CCCC3)c2cc1OC,1.2 (inactive)
3,Nc1nc2c(ncn2[C@@H]2O[C@H](CO)[C@@H](O)[C@@H]2O)c(=O)[nH]1,2.1 (active)
4,O=C(O)C1=CCCNC1,1 (inactive)
5,CC(C)COCC(CN(Cc1ccccc1)c1ccccc1)N1CCCC1 (stereo unspecified),1 (inactive)
6,O=C(O)Cc1c[nH]c2ccc(O)cc12,1.1 (inactive)
7,COc1ccc(CCN(C)CCc2ccc(OC)c(OC)c2)cc1OC,2 (active)
8,CCN(CC)CCOC(=O)c1ccc(N)cc1,0.8 (inactive)
9,CC(O)C(O)[C@H]1CNc2nc(N)[nH]c(=O)c2N1 (stereo partly specified),1.4 (active)
10,O=c1[nH]c(=O)n([C@H]2C[C@H](O)[C@@H](CO)O2)cc1Br,1 (inactive)
11,CN(C)CCC=C1c2ccccc2C=Cc2ccccc21,1.1 (inactive)
12,CSc1ccc2c(c1)N(CCC1CCCCN1C)c1ccccc1S2 (stereo unspecified),1.4 (active)
13,OC[C@H]1O[C@@H](n2cnc3c(NC4CCCCC4)ncnc32)[C@H](O)[C@@H]1O,1.2 (inactive)
14,Cc1nc(N=Nc2ccc(S(=O)(=O)O)cc2S(=O)(=O)O)c(COP(=O)(O)O)c(C=O)c1O,0.9 (inactive)
15,COC(=O)c1c(C)[nH]c(C)c1C(=O)c1ccccc1Cc1ccccc1,1.2 (inactive)
16,CC(=O)[C@]1(O)Cc2c(O)c3c(c(O)c2[C@@H](O[C@H]2C[C@H](N)[C@H](O)[C@H](C)O2)C1)C(=O)c1ccccc1C3=O,3.4 (active)
